Laboratory results reported in PubChem BioAssay AID619 (University of Pittsburgh Molecular Library Screening Center, 2007).
The whole screen tested about 97,000 compounds, of which about 520 (0.54%) were called active.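 The calls were made as follows: active = inhibition of 50% or more in the single-concentration screen; inactive = inhibition below 50%.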 Shown is part of a subset that was picked to be rich in actives.

target: Serine/threonine-protein kinase PLK1 (Homo sapiens) (UniProt P53350); experiment: human PLK1 kinase inhibitors, primary screen, biochemical, TR-FRET (AID 619); details: recombinant PLK1 kinase, TR-FRET peptide phosphorylation; at 10 µM; stronger effect = higher value;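 also: 0% = DMSO max control and 100% = H-89 dihydrochloride min control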
Sequence (P53350 whole entry, looked up): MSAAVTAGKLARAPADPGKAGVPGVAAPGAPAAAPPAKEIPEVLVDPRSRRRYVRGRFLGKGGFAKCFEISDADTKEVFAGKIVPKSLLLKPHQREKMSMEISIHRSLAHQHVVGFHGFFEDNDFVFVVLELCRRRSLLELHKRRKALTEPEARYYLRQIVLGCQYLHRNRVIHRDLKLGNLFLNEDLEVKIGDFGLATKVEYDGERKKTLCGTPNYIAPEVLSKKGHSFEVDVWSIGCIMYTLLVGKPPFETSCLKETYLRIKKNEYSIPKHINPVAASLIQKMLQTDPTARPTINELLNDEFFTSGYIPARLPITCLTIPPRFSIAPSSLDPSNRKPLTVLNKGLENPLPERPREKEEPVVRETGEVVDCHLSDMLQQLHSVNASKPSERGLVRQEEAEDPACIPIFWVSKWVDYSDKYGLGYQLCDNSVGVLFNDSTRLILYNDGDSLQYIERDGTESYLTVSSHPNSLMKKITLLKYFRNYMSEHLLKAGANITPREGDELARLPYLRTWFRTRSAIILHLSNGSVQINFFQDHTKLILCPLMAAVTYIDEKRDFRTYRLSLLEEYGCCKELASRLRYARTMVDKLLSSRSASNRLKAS

| SMILES | inhibition |
| --- | --- |
| CC1=CC(=O)C=CC1(C)C(Cl)(Cl)Cl (configuration not stated) | -6.25% (inactive) |
| CC(=O)c1ccc(OCCN2CCOCC2)cc1 | -17.4% (inactive) |
| Cc1ccc(S(=O)(=O)c2c(COC(=O)c3cccc(Cl)c3)c(-c3ccccc3)nn2C)cc1 | 3.59% (inactive) |
| Cc1ccccc1OCc1nnc(SCC(=O)N2c3ccccc3Sc3ccc(Cl)cc32)o1 | 3.98% (inactive) |
| CCOC(=O)C1=C(NC(=S)NC(=O)c2ccccc2)c2ccccc2CC1(C)C | 5.6% (inactive) |
| c1ccc(CCC2=NCCn3cccc32)cc1 | -1.03% (inactive) |
| CCOC(=O)c1ccc2c(c1)nc(SCC(=O)NC(C)C)n2CC | -12.9% (inactive) |
| Cc1oc2nc(SCC(=O)NCc3cccnc3)nc(N)c2c1C | 5.49% (inactive) |
| CCCCNC(=O)CCn1c(=S)[nH]c2cc3c(cc2c1=O)OCO3 | -10.8% (inactive) |
| CCOc1ccccc1C1CC(c2ccc(Cl)cc2)Nc2nc(N)nn21 (configuration not stated) | -12.7% (inactive) |
| COc1ccc(C2=NOC3(CC(=O)N(c4ccc(Cl)cc4)C3=O)C2)c(OC)c1 (configuration not stated) | -9.65% (inactive) |
| CSc1nc(C)nc2c1c(=O)n(C)c(=O)n2C | 68.3% (active) |
| CCN(CC)CCNc1ccc(Cl)cc1[N+](=O)[O-] | -12.3% (inactive) |
| O=C(CSCc1ccc([N+](=O)[O-])cc1)Nc1cccc(C(=O)Nc2ccccc2C(=O)O)c1 | -6% (inactive) |
| Cc1c(Cl)c([N+](=O)[O-])nn1Cc1ccc(C(=O)N/N=C\c2cc(Cl)ccc2O)o1 | -11.3% (inactive) |
| Cc1ccc(NC(=O)c2ccc(CSc3ncnc4nc[nH]c34)cc2)c(C)c1 | 27.2% (inactive) |
| Cc1ccc(Cc2cnc(NC(=O)/C(C#N)=C/c3ccc(-c4cccc([N+](=O)[O-])c4)o3)s2)cc1 | -5.56% (inactive) |
| COc1ccc(C(C(=O)NCc2ccccc2)N(Cc2cccs2)C(=O)c2cnccn2)cc1 (configuration not stated) | -8.73% (inactive) |
| C=CCn1c(SCC(=O)c2c(N)n(C)c(=O)n(C)c2=O)nc2sc(CC)cc2c1=O | -9.06% (inactive) |
| CCc1ccc2c(c1)cc(CN(C(=S)Nc1ccccc1Cl)C1CC1)c1nnnn12 | -115% (inactive) |
| Cc1ccccc1-n1c(C)cc(/C=N/NC(=O)c2ccc(CN3CCOCC3)cc2)c1C | -16% (inactive) |
| CC1CCN(c2ccc(S(=O)(=O)Nc3cc(C(=O)O)cc(C(=O)O)c3)cc2[N+](=O)[O-])CC1 | -8.56% (inactive) |
| CCCOn1c(-n2nc(C)cc2C)nc2ccccc2c1=O | -12.7% (inactive) |

| SMILES | inhibition |
| --- | --- |
| CN(CCC#N)c1ncnc2scc(-c3ccccc3)c12 | 54.3% (active) |
| COCCCNC(=O)C1CC(=O)N(CCc2ccccc2)C1 (configuration not stated) | -12.8% (inactive) |
| Fc1ccccc1COc1ccccc1CNCc1ccncc1 | -5.47% (inactive) |
| CCOC(=O)c1cc(C#N)c(N2CCCCC2)nc1-c1ccccc1 | -7.56% (inactive) |
| CCCc1nc(NCc2ccc3c(c2)OCO3)c2nnn(Cc3ccccc3Cl)c2n1 | -9.3% (inactive) |
| CN(Cc1ccccc1)C(=O)COc1ccccc1 | -6.87% (inactive) |
| COc1ccc(-n2c(SCC(=O)NCc3ccco3)nnc2-c2c[nH]c3ccccc23)cc1 | -3.5% (inactive) |
| Cc1ccc(C(=O)NCCNS(=O)(=O)c2ccccc2)cc1 | -5.51% (inactive) |
| CN(C)/C=C(\C#N)C(=O)c1cccnc1Oc1ccc(F)cc1F | -4.48% (inactive) |
| C=CCn1c(Cn2nnc3ccccc32)nnc1SCC(=O)N/N=C/c1cc(Br)cc(OC)c1O | -6.54% (inactive) |
| Cc1noc(C)c1COC(=O)c1cc2ccccc2cc1O | -5.75% (inactive) |
| CCOc1ccc(CN(Cc2ccco2)S(=O)(=O)c2ccc(-n3cnnn3)c(OC)c2)cc1 | -4.62% (inactive) |
| O=C(Nc1nnc(SCc2c(Cl)cccc2Cl)s1)C1CCCO1 (configuration not stated) | 2.16% (inactive) |
| CS(=O)(=O)n1nc(-c2ccccc2)nc1NCc1ccco1 | -17.7% (inactive) |
| CC1Cc2ccccc2N1C(=O)c1cc2sccc2n1Cc1ccccc1 (configuration not stated) | -10.7% (inactive) |
| O=C(Nc1ccc(S(=O)(=O)N2CCc3ccccc3C2)cc1)c1ccccc1 | -9.1% (inactive) |
| O=C(NCc1ccccn1)c1cc(-c2ccccc2Cl)on1 | -11.3% (inactive) |
| CCn1c(C)nc2c1C(=O)c1ccccc1C2=O | -6.21% (inactive) |
| Cc1ccc(-c2nc(CS(=O)CC(=O)N3CCN(c4ncccn4)CC3)c(C)o2)cc1 (configuration not stated) | 68.5% (active) |
| Cc1nn(C)c(Oc2ccccc2)c1[N+](=O)[O-] | -6.21% (inactive) |
| COc1ccc(CN(Cc2ccco2)S(=O)(=O)c2ccc(S(=O)(=O)N3CCCC3)cc2)cc1 | -1.36% (inactive) |
| Cc1[nH]n(-c2ccc([N+](=O)[O-])cc2)c(=O)c1C=NCCN1CCN(C(=O)c2ccccc2F)CC1 | -16.1% (inactive) |
| O=C1c2ccccc2C(Nc2ccc3c(c2)OCCO3)N1Cc1ccco1 (configuration not stated) | -13.3% (inactive) |

| SMILES | inhibition |
| --- | --- |
| Cc1cc(S(=O)(=O)NC2CCCCC2)ccc1OCC(=O)NCc1cccnc1 | -6.44% (inactive) |
| CCC(C)Sc1nnc(-c2c[nH]c3ccccc23)n1CCOC (configuration not stated) | -10.2% (inactive) |
| Cc1c(Nc2cc(N3CCCC(C)C3)c3nonc3c2[N+](=O)[O-])c(=O)n(-c2ccccc2)n1C (configuration not stated) | -8.74% (inactive) |
| Cc1nc2cc(NC(=O)CSc3nc4c(C)cccc4cc3C#N)ccc2s1 | -34.1% (inactive) |
| CCCSc1nc2c(c(=O)n(C)c(=O)n2C)n1Cc1ccc(C)cc1 | 6.87% (inactive) |
| Cc1onc(-c2ccccc2)c1C(=O)N1CCOCC1 | -6.08% (inactive) |
| Cc1cccc(N(CC(=O)N2CCOCC2)S(C)(=O)=O)c1 | -16.7% (inactive) |
| Cn1c(=O)[nH]c(=O)c2c1nc(NCCCn1ccnc1)n2Cc1cccc(Br)c1 | 51.2% (active) |
| CC1CC(C)CN(C(=O)CSc2nnc(CSc3ncccn3)n2C)C1 (configuration not stated) | -3.56% (inactive) |
| CCC(=O)NCCc1nc2ccccc2n1CC | -12.5% (inactive) |
| CCCC(=O)n1nc(-c2ccccc2)nc1N | -4.99% (inactive) |
| CNC(=O)CN1C(=O)c2ccccc2S1(=O)=O | 58.4% (active) |
| COc1cccc(/C=N/NC(=O)C(=O)N2CCCC2)c1 | -9.34% (inactive) |
| O=C(NCCCN1CCOCC1)c1cc2c(s1)CCC2 | 12.4% (inactive) |
| CNC(=O)CSc1nnc(CCc2ccccc2)n1-c1ccccc1 | -5.54% (inactive) |
| O=C(O)c1ccccc1NC(=S)NC(NC(=O)c1ccccc1[N+](=O)[O-])C(Cl)(Cl)Cl (configuration not stated) | -10.3% (inactive) |
| CN1CCN(c2cc(=O)n(-c3ccc(Cl)cc3)c(=O)[nH]2)CC1 | 67.4% (active) |
| CC/C(=N/Nc1ccccc1)c1cnnc(SC)n1 | -14.3% (inactive) |
| O=C(CO/N=C/c1ccccc1O)NNC(=O)c1ccccc1Cl | -11.5% (inactive) |
| CC(=O)N/C(=C/c1ccc(Cl)cc1)C(=O)NCCc1c[nH]c2ccccc12 | -8.99% (inactive) |
| Cc1ccccc1CSCCNC(=O)c1ccc(N(C)S(=O)(=O)c2ccccc2)cc1 | 57.1% (active) |
